Bioassay records: PubChem, several laboratories
PLK1 PBD inh: blocks phosphopeptide binding to human Plk1 polo box domain; hit rate 0.13% among 97,000; inhibition, %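 (tested at about 20 µM)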; Plk1 PBD phosphopeptide binding, fluorescence polarization; P53350; AID 693; in the data active = inhibition above about 34%, passing the limit was not always enough
CYP2C9 inhib: blocks human cytochrome P450 2C9. inhibition, % at 5 µM. CYP2C9 Supersomes, luciferin-H conversion, luminescence. P11712. hit rate 20% among 96,000;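 active = blocking of liver enzyme CYP2C9 beyond about 50% at 5 µM, limit read from the data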
CYP2C19 inhib: blocks human cytochrome P450 2C19; CYP2C19 Supersomes, luciferin-H EGE luminescence, 30 min; inhibition, % at 5 µM; hit rate 21% among 96,000; AID 778;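 active = CYP2C19 inhibition above a set limit at 5 µM in the primary screen, cut at about 50% in these data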;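 also: plate controls were negative control wells for no effect and 2.5 mM tranylcypromine positive control for full effect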
Target sequence (P33261 whole entry, looked up): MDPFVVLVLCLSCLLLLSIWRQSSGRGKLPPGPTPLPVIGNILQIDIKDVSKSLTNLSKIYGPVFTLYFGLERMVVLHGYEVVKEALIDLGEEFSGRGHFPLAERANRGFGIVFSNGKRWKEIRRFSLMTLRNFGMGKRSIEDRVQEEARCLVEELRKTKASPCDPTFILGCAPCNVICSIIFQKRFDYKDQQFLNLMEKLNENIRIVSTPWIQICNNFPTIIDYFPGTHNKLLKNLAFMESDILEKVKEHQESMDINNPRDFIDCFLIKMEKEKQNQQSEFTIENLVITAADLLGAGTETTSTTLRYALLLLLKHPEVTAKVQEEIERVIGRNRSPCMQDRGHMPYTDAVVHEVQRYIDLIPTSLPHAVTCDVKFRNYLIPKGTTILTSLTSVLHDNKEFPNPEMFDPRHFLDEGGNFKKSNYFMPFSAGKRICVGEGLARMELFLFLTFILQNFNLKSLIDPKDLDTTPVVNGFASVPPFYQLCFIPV
PLK1 kinase inh: inhibitors of human PLK1 kinase. P53350. recombinant PLK1 kinase, TR-FRET peptide phosphorylation. inhibition, % at 10 µM. hit rate 0.53% among 97,000. AID 619;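 active = inhibition of 50% or more in the single-concentration screen; inactive = inhibition below 50%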;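 also: 0% = DMSO max control and 100% = H-89 dihydrochloride min control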
CYP2C9 act: activators of human CYP2C9; recombinant CYP2C9, luciferin-H conversion, luminescence; hits give high values; factor 1 = untreated enzyme, 0 = blocked; activation factor at 5 µM; hit rate 1.4% among 96,000; AID 1024;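 active = activation factor of 2 or more for CYP2C9 at a 5 µM dose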;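 also: 0 = sulfaphenazole-blocked wells and 1 = vehicle-only wells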
CYP2C19 activ: increases human CYP2C19 enzyme activity. P33261. recombinant CYP2C19, luciferin-H EGE luminescence; hits give high values; 0 = fully inhibited enzyme, 1 = untreated enzyme. activation factor at 5 µM. 96,000 tested, under 10 active;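 active = activation factor of at least 2 at 5 µM in the primary screen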;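 also: 0 = wells with 2.5 mM tranylcypromine and 1 = vehicle-only wells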
Numbers without * were called inactive; / = no result given. An excerpt weighted towards active compounds, which were near 28% of everything screened.

SMILES	PLK1 PBD inh	CYP2C9 inhib	CYP2C19 inhib	PLK1 kinase inh	CYP2C9 act	CYP2C19 activ
COc1ccc(CCn2c(C)cc(C(=O)CSc3nnnn3C)c2C)cc1	-5.0	18.7	40.9	3.6	0.8	0.6
COc1ccc(NC(=O)C2CCCCN2S(=O)(=O)c2ccc(F)cc2)c(OC)c1 (stereo not drawn)	17.6	26.0	42.9	-6.6	0.7	0.6
Fc1ccccc1/C=C1\CCCC2=C1Nc1nnnn1C2c1ccccc1F (stereo not drawn)	21.8	-6.4	9.1	-7.9	1.1	0.9
Cc1nc2nc(C)c(CCC(=O)N3CCOCC3)c(C)n2n1	-13.0	9.9	-0.3	-4.2	0.9	1
CC(=O)c1c(C)[nH]c(C(=O)COc2cc(C)ccc2C(C)C)c1C	0.3	47.1	29.2	-8.8	0.5	0.7
O=C(Nc1cccc2ccccc12)N1CCN(c2ccc(F)cc2)CC1	-14.1	-57.3	9.6	-16.0	1.6	0.9
CCOC(=O)CC(Nc1nc(N2CCOCC2)nc(N2CCOCC2)n1)c1ccccc1Cl (stereo not drawn)	-11.1	53.1*	67.5*	0.3	0.5	0.3
Cc1cc(S(=O)(=O)Nc2ccccc2C(=O)O)ccc1Cl	-1.5	73.6*	37.0	-14.1	0.3	0.6
CN(Cc1cc2ccccc2[nH]c1=O)S(=O)(=O)c1ccccc1	13.8	45.1	78.7*	-13.4	0.5	0.2
Cc1nc(NCC2CCCO2)c2nnn(Cc3ccccc3Cl)c2n1 (stereo not drawn)	/	-116.8	56.3*	/	2.2*	0.4
Cc1cccc(OCC(=O)Nc2cc(C)c(C)cc2O)c1	-5.9	26.3	56.1*	-2.0	0.7	0.4
Cn1c(Cl)c(/C=N/OC(=O)c2ccc(Cl)cc2)c2ccccc21	-29.0	-105.4	-9.6	-16.6	2.1*	1.1
CNC(=O)CN(C1CCCCC1)S(=O)(=O)c1ccc(OC)c(Cl)c1	-2.2	24.0	16.3	-5.7	0.8	0.8
O=C(OCc1cc2ccccc2[nH]c1=O)C1CCCCC1	-7.4	95.7*	88.7*	10.3	0	0.1
COc1cc(C(=O)NCCOc2ccccc2)c(Br)c(OC)c1OC	16.9	21.1	65.2*	-9.2	0.8	0.3
Cc1ccc(-c2noc(CN(C(=O)CCCCCN3C(=O)c4ccccc4C3=O)C(C)C)n2)cc1	-6.2	90.9*	96.3*	-9.8	0.1	0
CCCNS(=O)(=O)c1ccc(CCC(=O)Nc2cc(Cl)ccc2Oc2ccccc2)cc1	1.2	/	/	-8.1	/	/
COc1cc(C)nc(Oc2ccc(OCc3ccccc3)nn2)n1	-21.1	30.6	75.2*	-5.6	0.7	0.2
O=C(NNC(=O)c1sc2ccccc2c1Cl)Nc1ccc(Cl)cc1	13.0	-19.1	24.5	-7.7	1.2	0.8
Cn1c(=O)c2nc(-c3ccccc3)oc2c2ccccc21	16.1	-46.6	5.4	-4.6	1.5	0.9
COCC(C)NCc1cccc(OC)c1OC (stereo not drawn)	12.3	7.3	21.6	-4.5	0.9	0.8
CC(CCc1ccccc1)NC(=O)c1ccco1 (stereo not drawn)	11.9	/	/	-14.7	/	/
Cc1csc(NC(=O)CCSCCc2ccccn2)n1	9.8	41.3	61.0*	-7.9	0.6	0.4
COc1ccc(C(=O)N2CCC(C(=O)NCc3ccccn3)CC2)cc1	-5.1	-16.4	-12.3	-9.2	1.2	1.1
COC(=O)c1ccc(-n2nc(C(F)(F)F)c3c2-c2ccoc2CC3)cc1	18.2	/	/	-7.5	/	/
SMILES	PLK1 PBD inh	CYP2C9 inhib	CYP2C19 inhib	PLK1 kinase inh	CYP2C9 act	CYP2C19 activ
CC1Oc2ccccc2N(CC(=O)N2CCc3ccccc32)C1=O (stereo not drawn)	-14.4	56.5*	51.6*	-18.1	0.4	0.5
O=C(Cc1ccccc1)Nc1ccc2oc(-c3ccncc3)nc2c1	/	9.7	3.6	/	0.9	1
O=C(CC1C(=O)NCCN1C(=O)Nc1ccccc1)Nc1ccc2c(c1)OCO2 (stereo not drawn)	8.3	32.2	16.3	-5.6	0.7	0.8
Cc1ccc(S(=O)(=O)N(C)CCCC(=O)NCc2ccc3c(c2)OCO3)cc1	-19.0	75.6*	82.3*	-18.6	0.2	0.2
O=C(Nc1ccc(CN2CCCCC2)cc1)c1ccc2c(c1)OCO2	4.6	-2.0	-13.6	1.1	1	1.1
C=CCn1c(SCc2ccc(C#N)cc2)nnc1-c1ccccc1	-10.0	-11.2	42.7	-4.6	1.1	0.6
Cc1ccc(NC(=O)N2CCC(c3nc4c(nnn4Cc4cccc(Cl)c4)c(=O)[nH]3)CC2)cc1	3.8	100.0*	94.3*	-0.4	0	0.1
O=C(Cc1csc(Nc2nc(=S)[nH]c3ccccc23)n1)NCc1ccc(Cl)cc1	-7.0	82.9*	55.8*	-11.2	0.2	0.4
